Experimental data from the supplement of paper PMC10849652.
About 8,800 targets were measured; listed, in parts, are those with a hit and a random draw of the rest. About 0.5% of all pairs of compound and target were hits.

How the values were obtained:
Test in all cases: log2 fold change, soluble protein after heating vs DMSO (PISA); higher = thermal stabilisation; K562 lysate, 10 uM; active = over 0.2 and 3.5 SD of the protein, either way, in both replicates (recomputed)
[1] = compound: C#Cc1cccc(Nc2ncnc3cc(OCCOC)c(OCCOC)cc23)c1 [erlotinib]
Outline: (§1)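 Thermal stability, expressed as log-two fold change relative to solvent controls, is given from duplicates. Crude K562 extract in PBS pH 7.4 with 1 mM MgCl2, at 1 mg/mL protein, was treated with 10 μM compound for 30 min and heated in aliquots for 3 min across 48°C-58°C. After pooling, adjustment to 0.5% NP-40 at 4°C and centrifugation at 21,000xg for 90 min, supernatant protein was measured by TMTpro 16plex LC-MS/MS with channel sums equalised.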

[2] = compound: C/C(=N\NC(=O)C1=CC(=CC=C1)S(=O)(=O)N2CCOCC2)/C3=C(C=CC(=C3)Cl)O
Outline: as §1

[3] = compound: C1=CC(=CC=C1C2=NC3=C(N2)C=C(C=C3)C(=O)N)OC4=CC=C(C=C4)Cl
Outline: as §1

[4] = compound: C1=CC2=C(C=CC(=C2)/C=C\3/C(=O)NC(=NCC4=CC=CS4)S3)N=C1
Outline: as §1

[5] = compound: C1=CC2=NC=CN=C2C=C1/C=C/3\C(=O)NC(=O)S3
Outline: as §1

[6] = compound: C1=CC=C(C=C1)C2=NC(=C(N2)C3=CC=NC=C3)C4=CC(=C(C=C4)Cl)O
Outline: as §1

[7] = compound: C1=CC=C2C(=C1)C3=NNC4=CC=CC(=C43)C2=O
Outline: as §1

[8] = compound: C1CCN(C1)C(=O)NC2=CC=CC(=C2)NC3=NC=C(C(=N3)NCCC4=CN=CN4)Br
Outline: as §1

[9] = compound: C1CN(CCC1(CC2=CC=C(C=C2)Cl)N)C3=NC=NC4=C3C=CN4
Outline: as §1

[10] = compound: C1COCCN1CCN2C3=CC=CC=C3N=C2NC(=O)C4=CC(=CC=C4)[N+](=O)[O-] [IRAK-1-4 Inhibitor I]
Outline: as §1

[11] = compound: C=CC(=O)N1CCC[C@@H](n2nc(-c3ccc(Oc4ccccc4)cc3)c3c(N)ncnc32)C1 [ibrutinib]
Outline: as §1

[12] = compound: CC(=O)c1cnc2ccc(-c3cc(Cl)c(O)c(Cl)c3)nc2c1N[C@H]1CC[C@H](CN(C)C)CC1
Outline: as §1

[13] = compound: CC(C)(C)Cn1c(N)nc2ccc(-c3[nH]c(C(C)(C)C)nc3-c3ccc(F)cc3)nc21 [ralimetinib]
Outline: as §1

[14] = compound: CC(C)(O)CC(=O)NCCn1ccc2ncnc(Nc3ccc(Oc4cccc(C(F)(F)F)c4)c(Cl)c3)c21
Outline: as §1

[15] = compound: CC(C)C1=C2N=C(C=C(N2N=C1)NCC3=CC=CC=C3)NCCCCCCN
Outline: as §1

[16] = compound: CC1=C(C(CC(=O)N1)C2=CC=C(C=C2)C(F)(F)F)C(=O)NC3=C(C=C4C(=C3)C=NN4)F
Outline: as §1

[17] = compound: CC1=C(C2=C(C=C1)C(=O)C3=CC=CC=C3N2CCCN)C
Outline: as §1

[18] = compound: CC1=C(C=C(C=C1)NC(=O)C2=CC(=CC=C2)C(C)(C)C#N)NC3=CC4=C(C=C3)N=CN(C4=O)C
Outline: as §1

[19] = compound: CC1=C(C=C(C=C1)NC(=O)C2=CC(=CC=C2)N(C)C)NC(=O)C3=CC=C(C=C3)O
Outline: as §1

[20] = compound: CC1=CC=C(C=C1)SC2=C3C=C(SC3=CN=C2)C(=O)N
Outline: as §1

Measured: log2 fold change

BUD23 isoform 3 (UniProt O43709)
Sequence of UniProt O43709 (O43709 whole entry, looked up): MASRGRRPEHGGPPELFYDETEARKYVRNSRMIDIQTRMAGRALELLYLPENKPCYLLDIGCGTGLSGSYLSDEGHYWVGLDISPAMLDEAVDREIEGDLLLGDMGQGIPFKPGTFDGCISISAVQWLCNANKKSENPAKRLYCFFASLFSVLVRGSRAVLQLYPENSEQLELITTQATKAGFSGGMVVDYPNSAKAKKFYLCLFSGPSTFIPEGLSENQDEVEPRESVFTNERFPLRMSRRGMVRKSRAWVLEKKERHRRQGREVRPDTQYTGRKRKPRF
inactive: [1] 0.074 | [2] -0.046 | [3] 0.009 | [4] -0.008 | [5] -0.097 | [6] -0.02 | [7] -0.01 | [8] -0.026 | [9] -0.033 | [10] -0.017 | [11] -0.017 | [12] -0.007 | [13] 0.089 | [14] -0.002 | [15] -0.064 | [16] -0.004 | [17] 0.119 | [18] -0.056 | [19] -0.023 | [20] -0.001

BTAF1 (UniProt O14981)
Sequence of UniProt O14981 (O14981 whole entry, looked up): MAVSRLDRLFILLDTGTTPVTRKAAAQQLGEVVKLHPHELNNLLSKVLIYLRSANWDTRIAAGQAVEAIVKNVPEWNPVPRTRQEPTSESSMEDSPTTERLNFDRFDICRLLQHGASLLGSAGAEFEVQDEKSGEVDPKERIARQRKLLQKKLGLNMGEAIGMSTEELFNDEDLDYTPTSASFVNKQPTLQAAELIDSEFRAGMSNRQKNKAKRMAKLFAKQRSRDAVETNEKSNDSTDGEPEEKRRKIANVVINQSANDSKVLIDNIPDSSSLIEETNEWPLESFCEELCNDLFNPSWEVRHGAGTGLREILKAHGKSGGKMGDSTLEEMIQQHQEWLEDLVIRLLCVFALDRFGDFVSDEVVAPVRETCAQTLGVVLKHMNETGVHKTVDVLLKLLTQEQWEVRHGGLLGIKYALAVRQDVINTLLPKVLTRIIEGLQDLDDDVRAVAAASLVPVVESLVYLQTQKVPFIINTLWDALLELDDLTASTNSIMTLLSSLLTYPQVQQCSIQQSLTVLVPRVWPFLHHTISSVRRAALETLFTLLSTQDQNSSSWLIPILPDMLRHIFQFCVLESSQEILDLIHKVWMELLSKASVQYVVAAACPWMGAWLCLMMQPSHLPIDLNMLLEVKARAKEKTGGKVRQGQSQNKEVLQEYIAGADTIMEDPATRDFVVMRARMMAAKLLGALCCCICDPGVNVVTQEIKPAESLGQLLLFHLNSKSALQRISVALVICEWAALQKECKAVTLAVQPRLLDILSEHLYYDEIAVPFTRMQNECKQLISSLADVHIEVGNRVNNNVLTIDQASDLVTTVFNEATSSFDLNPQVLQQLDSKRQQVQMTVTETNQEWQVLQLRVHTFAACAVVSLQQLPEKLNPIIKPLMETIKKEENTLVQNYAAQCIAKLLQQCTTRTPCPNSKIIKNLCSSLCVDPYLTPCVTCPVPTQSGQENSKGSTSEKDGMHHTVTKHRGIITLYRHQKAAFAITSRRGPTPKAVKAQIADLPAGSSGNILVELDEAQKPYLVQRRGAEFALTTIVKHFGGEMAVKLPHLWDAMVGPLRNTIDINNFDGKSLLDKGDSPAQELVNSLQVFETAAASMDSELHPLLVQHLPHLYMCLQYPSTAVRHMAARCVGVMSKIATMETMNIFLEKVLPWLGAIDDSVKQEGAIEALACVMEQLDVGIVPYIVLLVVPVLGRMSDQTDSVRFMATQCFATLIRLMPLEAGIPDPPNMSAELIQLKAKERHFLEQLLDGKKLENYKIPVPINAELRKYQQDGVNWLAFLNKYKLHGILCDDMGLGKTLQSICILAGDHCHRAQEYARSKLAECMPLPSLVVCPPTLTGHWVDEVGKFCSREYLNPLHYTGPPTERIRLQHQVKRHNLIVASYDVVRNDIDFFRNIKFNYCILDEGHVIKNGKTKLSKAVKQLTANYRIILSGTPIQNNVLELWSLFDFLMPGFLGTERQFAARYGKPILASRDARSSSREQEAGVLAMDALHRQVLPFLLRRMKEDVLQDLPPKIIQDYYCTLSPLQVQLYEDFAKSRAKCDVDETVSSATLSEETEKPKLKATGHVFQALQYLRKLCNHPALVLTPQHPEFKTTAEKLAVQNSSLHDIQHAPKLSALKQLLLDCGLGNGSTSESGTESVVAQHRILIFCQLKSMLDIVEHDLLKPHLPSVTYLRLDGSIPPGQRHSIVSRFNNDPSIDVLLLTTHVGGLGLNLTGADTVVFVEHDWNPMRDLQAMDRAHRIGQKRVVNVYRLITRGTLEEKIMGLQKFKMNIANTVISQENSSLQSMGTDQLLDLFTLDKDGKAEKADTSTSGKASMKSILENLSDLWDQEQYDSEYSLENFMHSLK
inactive: [1] 0.044 | [2] -0.035 | [3] -0.01 | [4] -0.002 | [5] -0.003 | [6] 0.002 | [7] 0.002 | [8] -0.017 | [9] 0.022 | [10] -0.034 | [11] -0.016 | [12] -0.003 | [13] 0.01 | [14] -0.008 | [15] 0.003 | [16] 0.018 | [17] 0.023 | [18] 0 | [19] 0.025 | [20] -0.012

CDK5RAP2 (UniProt Q96SN8)
active: [12] 0.268
inactive: [1] 0.037 | [2] 0.159 | [3] -0.021 | [4] -0.008 | [5] -0.09 | [6] -0.011 | [7] -0.025 | [8] -0.016 | [9] 0.001 | [10] -0.026 | [11] -0.022 | [13] -0.006 | [14] 0.01 | [15] -0.019 | [16] -0.001 | [17] -0.044 | [18] -0.007 | [19] 0.003 | [20] 0.067

C1orf112 (UniProt Q9NSG2)
inactive: [1] -0.053 | [2] 0.015 | [3] 0.079 | [4] -0.008 | [5] -0.057 | [6] 0.026 | [7] 0 | [8] -0.046 | [9] 0.054 | [10] -0.034 | [11] 0.014 | [12] 0.038 | [13] 0.022 | [14] -0.061 | [15] 0.017 | [16] 0.067 | [17] -0.085 | [18] -0.029 | [19] 0.036 | [20] 0.091

CAD (UniProt P27708)
inactive: [1] 0.013 | [2] 0.003 | [3] -0.015 | [4] 0.032 | [5] 0.013 | [6] -0.006 | [7] -0.008 | [8] -0.002 | [9] 0.011 | [10] -0.004 | [11] -0.009 | [12] -0.016 | [13] 0.03 | [14] -0.002 | [15] 0.005 | [16] -0.005 | [17] 0.026 | [18] 0.009 | [19] 0.009 | [20] 0.018

C18orf32 (UniProt Q8TCD1)
Sequence of UniProt Q8TCD1 (Q8TCD1 whole entry, looked up): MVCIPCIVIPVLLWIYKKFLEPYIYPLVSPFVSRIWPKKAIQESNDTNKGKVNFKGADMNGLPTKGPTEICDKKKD
inactive: [1] 0.089 | [2] 0.126 | [3] 0.009 | [4] -0.06 | [5] -0.026 | [6] 0.011 | [7] 0.003 | [8] -0.049 | [9] -0.032 | [10] -0.026 | [11] 0.069 | [12] -0.014 | [13] 0.053 | [14] -0.048 | [15] -0.069 | [16] -0.078 | [17] -0.021 | [18] 0.074 | [19] -0.056 | [20] 0.032

CARHSP1 (UniProt Q9Y2V2)
Sequence of UniProt Q9Y2V2 (Q9Y2V2 whole entry, looked up): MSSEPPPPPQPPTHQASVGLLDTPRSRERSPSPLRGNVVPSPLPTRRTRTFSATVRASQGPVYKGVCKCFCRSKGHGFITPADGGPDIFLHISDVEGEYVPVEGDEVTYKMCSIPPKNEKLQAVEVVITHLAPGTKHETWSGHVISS
inactive: [1] 0.011 | [2] 0.022 | [3] -0.033 | [4] -0.06 | [5] 0.006 | [6] -0.026 | [7] 0.027 | [8] 0.01 | [9] 0.011 | [10] 0.024 | [11] 0.053 | [12] 0.021 | [13] -0.024 | [14] -0.032 | [15] 0.017 | [16] -0.029 | [17] 0.006 | [18] 0.014 | [19] 0.009 | [20] -0.008

CCNK isoform 4 (UniProt O75909)
inactive: [1] -0.018 | [2] -0.022 | [3] -0.012 | [4] -0.016 | [5] -0.062 | [6] -0.039 | [7] -0.001 | [8] 0.01 | [9] 0.002 | [10] -0.021 | [11] 0.09 | [12] 0.007 | [13] 0.042 | [14] -0.01 | [15] 0.012 | [16] 0.015 | [17] -0.017 | [18] 0.024 | [19] -0.037 | [20] -0.007

CCDC25 (UniProt Q86WR0)
inactive: [1] -0.012 | [2] 0.031 | [3] 0.031 | [4] 0.012 | [5] 0.019 | [6] 0.015 | [7] 0.007 | [8] -0.006 | [9] 0 | [10] -0.024 | [11] 0.023 | [12] -0.006 | [13] -0.018 | [14] -0.013 | [15] 0.017 | [16] -0.042 | [17] -0.022 | [18] 0.03 | [19] -0.002 | [20] 0

CAMKK2 (UniProt Q96RR4)
Sequence of UniProt Q96RR4 (Q96RR4 whole entry, looked up): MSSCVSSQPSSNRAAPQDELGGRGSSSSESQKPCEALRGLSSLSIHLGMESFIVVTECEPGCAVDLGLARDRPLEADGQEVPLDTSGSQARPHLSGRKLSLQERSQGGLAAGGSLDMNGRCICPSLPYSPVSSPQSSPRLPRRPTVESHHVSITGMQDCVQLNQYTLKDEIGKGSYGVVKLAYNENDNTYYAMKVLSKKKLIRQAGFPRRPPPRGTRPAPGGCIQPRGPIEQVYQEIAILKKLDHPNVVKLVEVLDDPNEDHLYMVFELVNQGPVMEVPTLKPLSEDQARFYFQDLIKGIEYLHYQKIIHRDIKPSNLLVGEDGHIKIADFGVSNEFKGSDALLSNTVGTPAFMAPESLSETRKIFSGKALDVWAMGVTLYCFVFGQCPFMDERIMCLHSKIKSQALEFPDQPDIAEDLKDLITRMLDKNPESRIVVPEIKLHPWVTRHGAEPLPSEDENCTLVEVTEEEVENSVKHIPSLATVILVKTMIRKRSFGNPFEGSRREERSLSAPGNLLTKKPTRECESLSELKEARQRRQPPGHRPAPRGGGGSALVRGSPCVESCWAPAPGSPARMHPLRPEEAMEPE
active: [12] 0.231
inactive: [1] -0.033 | [2] -0.028 | [3] -0.045 | [4] -0.057 | [5] -0.014 | [6] 0.005 | [7] 0.002 | [8] 0.135 | [9] 0.033 | [10] -0.027 | [11] 0.052 | [13] 0.035 | [14] -0.005 | [15] 0.019 | [16] -0.011 | [17] -0.005 | [18] -0.031 | [19] 0.005 | [20] 0.014

CAMLG (UniProt P49069)
Sequence of UniProt P49069 (P49069 whole entry, looked up): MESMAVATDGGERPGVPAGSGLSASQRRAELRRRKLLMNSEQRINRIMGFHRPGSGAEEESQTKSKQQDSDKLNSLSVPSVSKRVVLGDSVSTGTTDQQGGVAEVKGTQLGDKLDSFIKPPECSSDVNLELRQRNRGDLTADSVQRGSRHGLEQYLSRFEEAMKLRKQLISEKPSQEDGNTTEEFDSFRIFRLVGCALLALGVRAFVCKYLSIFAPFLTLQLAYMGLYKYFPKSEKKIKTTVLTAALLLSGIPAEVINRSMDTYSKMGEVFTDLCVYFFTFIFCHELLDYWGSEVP
inactive: [1] -0.002 | [2] 0.05 | [3] -0.013 | [4] 0.004 | [5] -0.001 | [6] 0.035 | [7] -0.033 | [8] 0.029 | [9] -0.028 | [10] -0.025 | [11] -0.019 | [12] -0.003 | [13] 0.084 | [14] -0.023 | [15] 0.009 | [16] -0.068 | [17] -0.024 | [18] -0.028 | [19] 0.004 | [20] -0.012

CBX1 (UniProt P83916)
Sequence of UniProt P83916 (P83916 whole entry, looked up): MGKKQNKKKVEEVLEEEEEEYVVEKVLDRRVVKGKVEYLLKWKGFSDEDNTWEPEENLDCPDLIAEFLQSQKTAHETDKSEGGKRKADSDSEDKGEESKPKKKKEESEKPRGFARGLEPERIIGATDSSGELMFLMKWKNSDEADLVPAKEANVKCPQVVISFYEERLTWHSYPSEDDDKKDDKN
inactive: [1] -0.012 | [2] -0.158 | [3] -0.012 | [4] -0.006 | [5] 0.03 | [6] -0.017 | [7] 0.017 | [8] 0.008 | [9] 0.03 | [10] 0.029 | [11] -0.002 | [12] 0.021 | [13] -0.006 | [14] -0.023 | [15] -0.039 | [16] -0.033 | [17] -0.024 | [18] 0.007 | [19] -0.003 | [20] -0.046

CASP6 (UniProt P55212)
inactive: [1] -0.006 | [2] 0.031 | [3] -0.006 | [4] -0.004 | [5] 0.006 | [6] 0 | [7] -0.005 | [8] 0.012 | [9] 0.017 | [10] 0.015 | [11] -0.029 | [12] 0.034 | [13] 0.074 | [14] 0.011 | [15] -0.042 | [16] -0.012 | [17] 0.005 | [18] -0.003 | [19] -0.02 | [20] -0.008

CEP76 (UniProt Q8TAP6)
Sequence of UniProt Q8TAP6 (Q8TAP6 whole entry, looked up): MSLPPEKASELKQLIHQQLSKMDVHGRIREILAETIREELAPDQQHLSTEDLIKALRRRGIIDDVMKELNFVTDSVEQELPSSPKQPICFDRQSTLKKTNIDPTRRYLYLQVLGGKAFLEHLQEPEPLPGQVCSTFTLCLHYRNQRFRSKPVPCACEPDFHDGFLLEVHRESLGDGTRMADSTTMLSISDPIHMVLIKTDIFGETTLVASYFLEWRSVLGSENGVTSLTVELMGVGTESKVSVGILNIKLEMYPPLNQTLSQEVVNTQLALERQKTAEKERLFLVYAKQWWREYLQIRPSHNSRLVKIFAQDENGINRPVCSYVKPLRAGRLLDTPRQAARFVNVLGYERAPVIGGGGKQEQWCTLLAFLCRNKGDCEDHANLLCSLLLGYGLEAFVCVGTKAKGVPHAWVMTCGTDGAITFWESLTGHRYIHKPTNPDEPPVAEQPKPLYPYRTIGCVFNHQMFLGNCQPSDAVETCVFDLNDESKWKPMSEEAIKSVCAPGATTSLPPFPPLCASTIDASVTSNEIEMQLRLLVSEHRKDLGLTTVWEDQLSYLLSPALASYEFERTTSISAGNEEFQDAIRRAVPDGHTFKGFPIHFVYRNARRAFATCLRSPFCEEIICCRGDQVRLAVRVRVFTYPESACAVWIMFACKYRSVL
inactive: [1] 0.005 | [2] -0.033 | [3] 0.012 | [4] 0.053 | [5] -0.072 | [6] -0.003 | [7] 0.052 | [8] -0.002 | [9] 0 | [10] 0.056 | [11] -0.004 | [12] 0.081 | [13] 0.019 | [14] 0.003 | [15] -0.002 | [16] -0.019 | [17] -0.063 | [18] 0.051 | [19] 0 | [20] -0.005

CCPG1 isoform 5 (UniProt Q9ULG6)
Sequence of UniProt Q9ULG6 (Q9ULG6 whole entry, looked up): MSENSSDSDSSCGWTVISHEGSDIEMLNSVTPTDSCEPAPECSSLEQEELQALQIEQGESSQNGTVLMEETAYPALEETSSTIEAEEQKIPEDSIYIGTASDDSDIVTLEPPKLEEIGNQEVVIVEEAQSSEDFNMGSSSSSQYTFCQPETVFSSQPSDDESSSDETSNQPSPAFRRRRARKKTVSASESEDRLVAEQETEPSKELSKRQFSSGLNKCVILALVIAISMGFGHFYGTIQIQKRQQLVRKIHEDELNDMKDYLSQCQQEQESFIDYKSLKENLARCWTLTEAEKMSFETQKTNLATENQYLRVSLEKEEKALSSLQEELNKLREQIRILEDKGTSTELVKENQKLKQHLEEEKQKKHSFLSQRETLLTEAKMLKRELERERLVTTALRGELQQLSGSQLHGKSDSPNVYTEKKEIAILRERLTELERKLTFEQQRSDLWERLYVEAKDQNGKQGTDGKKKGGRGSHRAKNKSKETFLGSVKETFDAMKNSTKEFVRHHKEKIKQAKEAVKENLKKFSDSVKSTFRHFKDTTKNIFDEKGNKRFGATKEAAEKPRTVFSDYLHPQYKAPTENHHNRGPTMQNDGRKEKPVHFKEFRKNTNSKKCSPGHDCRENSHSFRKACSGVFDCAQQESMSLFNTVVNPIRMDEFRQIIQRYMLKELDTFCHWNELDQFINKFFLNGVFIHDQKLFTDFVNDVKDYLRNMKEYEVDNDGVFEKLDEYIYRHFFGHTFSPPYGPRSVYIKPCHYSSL
inactive: [1] -0.014 | [2] 0.08 | [3] 0.082 | [4] 0.017 | [5] 0.024 | [6] 0.067 | [7] -0.119 | [8] 0.019 | [9] 0.053 | [10] -0.03 | [11] 0.021 | [12] -0.014 | [13] 0.08 | [14] 0.013 | [15] 0.014 | [16] -0.004 | [17] -0.058 | [18] -0.026 | [19] -0.029 | [20] -0.102

BOLA2 (UniProt Q9H3K6)
Sequence of UniProt Q9H3K6 (Q9H3K6 whole entry, looked up): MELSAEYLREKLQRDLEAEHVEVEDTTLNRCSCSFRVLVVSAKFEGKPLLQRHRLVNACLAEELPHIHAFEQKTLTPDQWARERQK
inactive: [1] 0.008 | [2] 0.078 | [3] -0.112 | [4] -0.007 | [5] 0.032 | [6] 0.01 | [7] 0.039 | [8] 0.034 | [9] 0.006 | [10] 0.013 | [11] -0.01 | [12] 0.02 | [13] -0.025 | [14] 0.008 | [15] -0.025 | [16] -0.059 | [17] 0.038 | [18] -0.029 | [19] -0.022 | [20] 0.039
